In PubChem BioAssay (NCATS):
Inconclusive results are not listed. The source made the active and inactive calls. Calls come from the whole dose curve; as a rule, active = well fitted inhibition curve with a large enough effect; inconclusive = small, poorly fitted or top-dose-only effect; inactive = flat fitted curve, though single readings scatter.

Columns and labels:
[1] = qHTS profiling for inhibitors of Plasmodium falciparum proliferation (AID 504749); note: nearly all actives have a fitted effect of over 60% in size;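 for activity, negative = inhibition: 0% = DMSO vehicle and full inhibition = artemisinin control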; details: P. falciparum in erythrocytes, SYBR Green DNA, 72 h
Method in brief: (§1)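 P. falciparum-infected erythrocytes (0.3% parasitemia, 2.5% hematocrit final) were exposed to compounds for 72 h at 37 C in 5% CO2, then lysed with SYBR Green buffer overnight at room temperature; parasite DNA fluorescence was normalized to artemisinin and DMSO controls.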

3D7 = assay: as above; details: P. falciparum in erythrocytes, SYBR Green DNA, 72 h; series mostly up to 28.7 µM
Method in brief: as §1

AS120 = assay: as above; details: P. falciparum in erythrocytes, SYBR Green DNA, 72 h; series mostly up to 28.7 µM
Method in brief: as §1

C2A = assay: as above; details: P. falciparum in erythrocytes, SYBR Green DNA, 72 h; series mostly up to 28.7 µM
Method in brief: as §1

CP185 = assay: as above; details: P. falciparum in erythrocytes, SYBR Green DNA, 72 h; series mostly up to 28.7 µM
Method in brief: as §1

CP191 = assay: as above; details: P. falciparum in erythrocytes, SYBR Green DNA, 72 h; series mostly up to 28.7 µM
Method in brief: as §1

CP192 = assay: as above; details: P. falciparum in erythrocytes, SYBR Green DNA, 72 h; series mostly up to 28.7 µM
Method in brief: as §1

CP194 = assay: as above; details: P. falciparum in erythrocytes, SYBR Green DNA, 72 h; series mostly up to 28.7 µM
Method in brief: as §1

CP201 = assay: as above; details: P. falciparum in erythrocytes, SYBR Green DNA, 72 h; series mostly up to 28.7 µM
Method in brief: as §1

CP211 = assay: as above; details: P. falciparum in erythrocytes, SYBR Green DNA, 72 h; series mostly up to 28.7 µM
Method in brief: as §1

CP215 = assay: as above; details: P. falciparum in erythrocytes, SYBR Green DNA, 72 h; series mostly up to 28.7 µM
Method in brief: as §1

CP217 = assay: as above; details: P. falciparum in erythrocytes, SYBR Green DNA, 72 h; series mostly up to 28.7 µM
Method in brief: as §1

CP237 = assay: as above; details: P. falciparum in erythrocytes, SYBR Green DNA, 72 h; series mostly up to 28.7 µM
Method in brief: as §1

CP238 = assay: as above; details: P. falciparum in erythrocytes, SYBR Green DNA, 72 h; series mostly up to 28.7 µM
Method in brief: as §1

7G8 = assay: as above; details: P. falciparum in erythrocytes, SYBR Green DNA, 72 h; series mostly up to 28.7 µM
Method in brief: as §1

AA1029 = assay: as above; details: P. falciparum in erythrocytes, SYBR Green DNA, 72 h; series mostly up to 28.7 µM
Method in brief: as §1

ATS189 = assay: as above; details: P. falciparum in erythrocytes, SYBR Green DNA, 72 h; series mostly up to 28.7 µM
Method in brief: as §1

ATS95 = assay: as above; details: P. falciparum in erythrocytes, SYBR Green DNA, 72 h; series mostly up to 28.7 µM
Method in brief: as §1

CP203 = assay: as above; details: P. falciparum in erythrocytes, SYBR Green DNA, 72 h; series mostly up to 28.7 µM
Method in brief: as §1

CP247 = assay: as above; details: P. falciparum in erythrocytes, SYBR Green DNA, 72 h; series mostly up to 28.7 µM
Method in brief: as §1

[2] = at 12.8 µM (top of the series), parasite line A
[3] = at 12.8 µM (top of the series), parasite line B
[4] = at 28.7 µM (top of the series), parasite line A
[5] = at 28.7 µM (top of the series), parasite line B
Potency is the fitted concentration of half-maximal effect.

CN(C)CCCOc1nn(Cc2ccccc2)c2ccccc12
inactive: activity, negative = inhibition [1, 2] -0.403% | activity, negative = inhibition [1, 3] -0.662% | Potency (3D7) | Potency (AS120) | Potency (C2A) | Potency (CP185) | Potency (CP191) | Potency (CP192) | Potency (CP194) | Potency (CP201) | Potency (CP211) | Potency (CP215) | Potency (CP217) | Potency (CP238)
active: Potency (CP237) 3.16 µM

CCCCCCCCCCCCCCCCCC(=O)OCC(O)CO (stereo not given)
inactive: activity, negative = inhibition [1, 4] 5.19% | activity, negative = inhibition [1, 5] 11.8% | Potency (7G8) | Potency (AA1029) | Potency (AS120) | Potency (ATS189) | Potency (ATS95) | Potency (C2A) | Potency (CP185) | Potency (CP191) | Potency (CP192) | Potency (CP194) | Potency (CP201) | Potency (CP203) | Potency (CP211) | Potency (CP215) | Potency (CP217) | Potency (CP237) | Potency (CP238) | Potency (CP247)

CN1CCC[C@@H]1c1cccnc1
inactive: activity, negative = inhibition [1, 4] 3.02% | Potency (3D7) | Potency (7G8) | Potency (AA1029) | Potency (AS120) | Potency (ATS189) | Potency (ATS95) | Potency (C2A) | Potency (CP185) | Potency (CP191) | Potency (CP192) | Potency (CP194) | Potency (CP201) | Potency (CP203) | Potency (CP211) | Potency (CP215) | Potency (CP217) | Potency (CP237) | Potency (CP238) | Potency (CP247)

CCCCN1CCCC1C(=O)Nc1c(C)cc(C)cc1C (stereo not given)
inactive: activity, negative = inhibition [1, 4] -15.8% | activity, negative = inhibition [1, 5] -3.59% | Potency (3D7) | Potency (AA1029) | Potency (AS120) | Potency (ATS189) | Potency (ATS95) | Potency (C2A) | Potency (CP185) | Potency (CP191) | Potency (CP192) | Potency (CP194) | Potency (CP201) | Potency (CP203) | Potency (CP211) | Potency (CP215) | Potency (CP217) | Potency (CP238) | Potency (CP247)

O=C(N/N=C/c1ccccc1O)c1ccncc1
active: Potency ([1]; parasite line A) 6.31 µM | Potency ([1]; parasite line B) 11.2 µM | Potency (7G8) 8.91 µM | Potency (AA1029) 11.2 µM | Potency (AS120) 4.47 µM | Potency (C2A) 11.2 µM | Potency (CP217) 8.91 µM | Potency (CP238) 8.91 µM | Potency (CP247) 8.91 µM

CC(C)(C(=O)c1cccnc1)c1cccnc1
inactive: activity, negative = inhibition [1, 2] -8.96% | activity, negative = inhibition [1, 3] -23.5% | Potency (3D7) | Potency (AA1029) | Potency (AS120) | Potency (ATS189) | Potency (ATS95) | Potency (C2A) | Potency (CP185) | Potency (CP191) | Potency (CP192) | Potency (CP194) | Potency (CP201) | Potency (CP203) | Potency (CP211) | Potency (CP215) | Potency (CP217) | Potency (CP237) | Potency (CP238) | Potency (CP247)

CCN(CCCc1ccccc1)CCCc1ccccc1
active: Potency (ATS95) 3.55 µM
inactive: activity, negative = inhibition [1, 2] -8.39% | activity, negative = inhibition [1, 3] -11% | Potency (3D7) | Potency (C2A) | Potency (CP191) | Potency (CP192) | Potency (CP201) | Potency (CP217) | Potency (CP247)

CN1CCN(C(c2ccccc2)c2ccccc2)CC1
inactive: activity, negative = inhibition [1, 2] 3.5% | activity, negative = inhibition [1, 3] -5.02% | Potency (3D7) | Potency (AS120) | Potency (ATS189) | Potency (C2A) | Potency (CP185) | Potency (CP191) | Potency (CP192) | Potency (CP201) | Potency (CP211) | Potency (CP217) | Potency (CP238) | Potency (CP247)

c1ccc(OCc2ccc(CCCN3CCOCC3)cc2)cc1
inactive: activity, negative = inhibition [1, 4] 3.42% | activity, negative = inhibition [1, 5] 8.4% | Potency (3D7) | Potency (AA1029) | Potency (AS120) | Potency (ATS189) | Potency (ATS95) | Potency (C2A) | Potency (CP185) | Potency (CP191) | Potency (CP192) | Potency (CP194) | Potency (CP201) | Potency (CP203) | Potency (CP211) | Potency (CP215) | Potency (CP217) | Potency (CP237) | Potency (CP238) | Potency (CP247)

O=C1[C@H]2CCCC[C@H]2C(=O)N1CCCCN1CCN(c2nsc3ccccc23)CC1
inactive: activity, negative = inhibition [1, 4] -3.99% | activity, negative = inhibition [1, 5] 7.58% | Potency (AA1029) | Potency (AS120) | Potency (ATS189) | Potency (ATS95) | Potency (CP185) | Potency (CP192) | Potency (CP194) | Potency (CP201) | Potency (CP203) | Potency (CP211) | Potency (CP215) | Potency (CP217) | Potency (CP238) | Potency (CP247)

CCN(CC)C(=O)/C(C#N)=C/c1cc(O)c(O)c([N+](=O)[O-])c1
inactive: activity, negative = inhibition [1, 4] -3.14% | activity, negative = inhibition [1, 5] -7.95% | Potency (AA1029) | Potency (AS120) | Potency (ATS189) | Potency (ATS95) | Potency (C2A) | Potency (CP185) | Potency (CP191) | Potency (CP192) | Potency (CP194) | Potency (CP201) | Potency (CP203) | Potency (CP211) | Potency (CP215) | Potency (CP238)
active: Potency (7G8) 14.1 µM

CCN(CC)CCOC(=O)C(c1ccccc1)C1CCCCC1 (stereo not given)
inactive: activity, negative = inhibition [1, 4] 0.689% | activity, negative = inhibition [1, 5] -1.84% | Potency (3D7) | Potency (AS120) | Potency (ATS189) | Potency (C2A) | Potency (CP185) | Potency (CP191) | Potency (CP192) | Potency (CP201) | Potency (CP211) | Potency (CP217) | Potency (CP237) | Potency (CP238) | Potency (CP247)

CCCCC1=NC2(CCCC2)C(=O)N1Cc1ccc(-c2ccccc2-c2nn[nH]n2)cc1
inactive: activity, negative = inhibition [1, 4] -0.908% | activity, negative = inhibition [1, 5] -26.5% | Potency (3D7) | Potency (AA1029) | Potency (AS120) | Potency (ATS189) | Potency (C2A) | Potency (CP185) | Potency (CP191) | Potency (CP192) | Potency (CP194) | Potency (CP201) | Potency (CP203) | Potency (CP211) | Potency (CP215) | Potency (CP217) | Potency (CP237) | Potency (CP238) | Potency (CP247)

CC(=O)c1ccc2c(c1)N(CCCN1CCC(CCO)CC1)c1ccccc1S2
inactive: activity, negative = inhibition [1, 2] -2.26% | activity, negative = inhibition [1, 3] 0.0996% | Potency (3D7) | Potency (AA1029) | Potency (AS120) | Potency (ATS189) | Potency (ATS95) | Potency (C2A) | Potency (CP185) | Potency (CP191) | Potency (CP192) | Potency (CP201) | Potency (CP211) | Potency (CP217) | Potency (CP238) | Potency (CP247)
